# Reference: PubChem BioAssay (EPA / NIEHS)
# Values joined by “and” are separate entries in the source; they are usually repeats but may differ in a detail not shown here. Identical values can stand only once. Records with an inconclusive call do not appear. Some structures have more than one record in an assay (separate samples or runs), and their calls can disagree. Active and inactive are the calls of the source. Rule for the calls, unless noted: active = hit-call score of the fitted dose curve at least 0.9, where 1 is the maximum; inconclusive = response in the unintended direction; inactive = score below 0.9.
# How the values were obtained:
# [1] = STM_H9_OrnCyssISnorm_ratio: Stemina devTOX quickPredict H9 human embryonic stem cell (hESC)-based Assay for Ornithine (ORN):Cystine (CYSS) Ratio (AID 2283714)
# Procedure, shortened: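 UPLC-HRMS of spent media: ORN/CYSS ratio of internal-standard-normalized percentages, DMSO (0.1%) baseline. Pluripotent H9 hESCs, 72h exposure, daily re-dosing with fresh media; last 24h media collected.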
# [2] = CEETOX_H295R_MTT_cell_viability: Viability Assessment in the CeeTox HT-H295R MTT Assay (AID 2283718; active = hit-call score of the fitted dose curve at least 0.9, where 1 is the maximum; inactive = score below 0.9;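 for AC50: curve fitted both ways so AC50 may mark viability loss or gain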)
# Procedure, shortened: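 Human H295R adrenal cells, prestimulated 48 h with 10 uM forskolin, were exposed 48 h to chemicals in 0.1% DMSO. Viability was measured in the same wells by MTT (0.5 mg/ml, 4 h, 37 C), absorbance 570/650 nm, as percent of controls.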
# [3] = Tanguay_ZF_120hpf_ActivityScore_legacy: (Legacy) Oregon State University Tanguay Lab 120 Hour Post-fertilization zebrafish Assay Score for Activity (AID 2283742);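 for AC50: dechorionated Tropical 5D wild-type zebrafish embryos held singly per well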
# Procedure, shortened: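 Dechorionated 5D embryos, one per well, static exposure 6–120 hpf, 28C, sealed and dark; final DMSO 0.64% (vol/vol). Brightfield binary scoring of mortality plus 18 endpoints; gain-of-signal fit versus DMSO baseline.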
# [4] = ArunA_CellTiter_hNC: Viability Assessment in the ArunA Biomedical's Oris Neural Crest (hNC) Cell Migration Assay (AID 2283752)
# Procedure, shortened: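 After a 72 h chemical exposure, viability of hNC cells is read with CellTiter Aqueous One and fitted as signal loss relative to DMSO. Cells were seeded at 60,000/well on Matrigel and cultured 16 h at 37 C beforehand.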
# [5] = ArunA_CellTiter_hNP: Viability Assessment in the ArunA Biomedical's Oris Neural Crest (hNC) Cell Migration Assay (AID 2283753)
# Procedure, shortened: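 Viability read with CellTiter 96 Aqueous One after 72 h chemical exposure of human hNP1 neuroprogenitors, which were plated on Matrigel in LIF/bFGF medium 16 h beforehand. Endpoint fitted in positive direction relative to DMSO.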
# [6] = ArunA_Migration_hNP: ArunA Biomedical's Oris Neuroprogenitor (hNP) Cell Migration Assay (AID 2283754)
# Procedure, shortened: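 Readout is calcein-AM fluorescence (ex494/em517) of cells migrating into the detection zone, relative to DMSO. hNP1 cells (H9-derived) grown on Matrigel behind stoppers 16 h, then stoppers pulled and chemical applied 72 h; cytochalasin D as control.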
# [7] = ArunA_Migration_hNC: ArunA Biomedical's Oris Neural Crest (hNC) Cell Migration Assay (AID 2283755)
# Procedure, shortened: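 Calcein-AM fluorescence (ex494 nm/em 517 nm) in the stopper-defined detection zone quantifies migration of hNC cells after 72 h chemical exposure; 60,000 cells/well plated on Matrigel with LIF and bFGF, 16 h pre-incubation. DMSO baseline.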
# [8] = ArunA_NOG_NucleusCount: ArunA Biomedical's Neurite Outgrowth (NOG) Assay for Nucleus Count (AID 2283756)
# Procedure, shortened: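 Viable neuron count, from Hoechst nuclei passing size and intensity gates, imaged at 20x on differentiated H9-derived human neurons. Exposure lasted 48 h from seeding; activity was scored relative to DMSO.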
# [9] = ArunA_NOG_NeuritesPerNeuron: ArunA Biomedical's Neurite Outgrowth (NOG) Assay for Neurites Per Neuron (AID 2283758)
# Procedure, shortened: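 Differentiated human H9-derived neurons exposed to chemicals for 48 h from seeding, then stained with Hoechst and βIII-tubulin/DyLight 488. Automated imaging counted neurites (processes >10 um) per valid neuron; loss of signal versus DMSO scored.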
# [10] = system: Thyroperoxidase (TPO), gene 445522; test: CCTE_Simmons_GUA_TPO: CCTE's Guaiacol Assay for Thyroperoxidase (TPO) Inhibition, Simmons Lab (AID 2283750)
# Procedure, shortened: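 Porcine thyroid microsomes (25 ug) in 200mM potassium phosphate, preincubated 30 s at 37C with compound (8 concentrations, 5 nM–87.5 uM) and 35mM guaiacol; 1mM H2O2 starts reaction. Absorbance change at 450nm over first 80 s; loss of signal versus DMSO, three replicates.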
smiles,measurement,setting,value
CC(C)(C)C(O)/C(=C\c1ccc(Cl)cc1Cl)n1cncn1 (stereo not drawn),AC50,[1],74.4 µM (active)
same,outcome,[2],inactive
same,AC50,[3],94.2 µM (active)
COP(=S)(OC)Oc1ccc(SC)c(C)c1,outcome,[2],inactive
Oc1cc(Cl)ccc1Oc1ccc(Cl)cc1Cl,AC50,[1],75.8 µM (active)
same,AC50,[2],0.0234 µM (active)
same,outcome,[2],inactive
same,AC50,[3],41.4 µM (active) and 46.5 µM (active)
same,outcome,[3],inactive
same,outcome,[4],inactive
same,outcome,[5],inactive
same,outcome,[6],inactive
same,outcome,[7],inactive
same,outcome,[8],inactive
same,outcome,[9],inactive
C[C@H]1[C@H](c2ccc(Cl)cc2)SC(=O)N1C(=O)NC1CCCCC1,AC50,[2],0.000405 µM (active)
same,outcome,[3],inactive
O=[N+]([O-])c1c(Cl)c(Cl)c(Cl)c(Cl)c1Cl,outcome,[2],inactive
same,outcome,[3],inactive
ClC1C(Cl)C(Cl)C(Cl)C(Cl)C1Cl (stereo not drawn),outcome,[2],inactive
same,outcome,[3],inactive
CCCN(CCOc1c(Cl)cc(Cl)cc1Cl)C(=O)n1ccnc1,AC50,[2],50 µM (active)
same,outcome,[2],inactive
same,outcome,[3],inactive
C#CCN1C(=O)COc2cc(F)c(N3C(=O)C4=C(CCCC4)C3=O)cc21,AC50,[1],93 µM (active)
same,outcome,[2],inactive
same,outcome,[3],inactive
CCOC1Oc2ccc(OS(C)(=O)=O)cc2C1(C)C (stereo not drawn),AC50,[1],84.3 µM (active)
same,outcome,[3],inactive
CC1(c2ccc(Oc3ccccc3)cc2)OC(=O)N(Nc2ccccc2)C1=O (stereo not drawn),AC50,[1],3.15 µM (active)
same,outcome,[3],inactive
CCC(C)(NC(=O)c1cc(Cl)c(C)c(Cl)c1)C(=O)CCl (stereo not drawn),AC50,[1],22.9 µM (active)
same,outcome,[3],inactive
CNC(=O)Oc1ccccc1OC(C)C,outcome,[2],inactive
same,outcome,[3],inactive
CCCN(CCC)c1c([N+](=O)[O-])cc(C(F)(F)F)cc1[N+](=O)[O-],outcome,[2],inactive
same,outcome,[3],inactive
O=C1c2ccccc2C(=O)N1SC(Cl)(Cl)Cl,outcome,[2],inactive
same,outcome,[3],inactive
CNC(=O)Oc1cccc(N=CN(C)C)c1,outcome,[2],inactive
same,outcome,[3],inactive
CC(C)(C)C(O)C(Oc1ccc(Cl)cc1)n1cncn1 (stereo not drawn),AC50,[1],28.3 µM (active)
same,outcome,[2],inactive
same,AC50,[3],26.3 µM (active) and 43 µM (active) and 47 µM (active)
Oc1ccc(Cl)cc1Cc1ccccc1,outcome,[1],inactive
same,outcome,[2],inactive
same,AC50,[3],37.1 µM (active) and 23.4 µM (active) and 22.3 µM (active)
O=C(Nc1ccccc1)Nc1cnns1,AC50,[1],58.3 µM (active)
same,AC50,[2],65.5 µM (active)
same,outcome,[3],inactive
O=S1OCC2C(CO1)C1(Cl)C(Cl)=C(Cl)C2(Cl)C1(Cl)Cl (stereo not drawn),AC50,[1],77.1 µM (active)
same,outcome,[3],inactive
CC(C)OC(=O)Nc1cccc(Cl)c1,AC50,[1],11.7 µM (active)
same,outcome,[2],inactive
same,AC50,[3],39.2 µM (active)
CCS(=O)(=O)c1cccnc1S(=O)(=O)NC(=O)Nc1nc(OC)cc(OC)n1,outcome,[2],inactive
COc1nn(CSP(=S)(OC)OC)c(=O)s1,outcome,[2],inactive
same,outcome,[3],inactive
O=S(=O)(O)C(F)(F)C(F)(F)C(F)(F)C(F)(F)C(F)(F)C(F)(F)C(F)(F)C(F)(F)F,outcome,[1],inactive
same,outcome,[6],inactive
same,outcome,[7],inactive
same,AC50,[8],0.649 µM (active)
same,AC50,[9],1.02 µM (active)
COP(=S)(OC)Oc1ccc([N+](=O)[O-])cc1,outcome,[10],inactive
CNC(=O)CSP(=S)(OC)OC,outcome,[10],inactive
CCC(C)Nc1c([N+](=O)[O-])cc(C(C)(C)C)cc1[N+](=O)[O-] (stereo not drawn),outcome,[5],inactive
same,outcome,[7],inactive
same,outcome,[8],inactive
